Source: PubChem BioAssay AID1159580 (chemical genetic matrix, 2015)
Several values for one entry are separate records, joined by “and”; a condition that tells them apart may be missing. Equal entries are not always repeated. Screen size: about 5,500 compounds; about 2,000 (36%) were called active. About 18% were inconclusive and are not listed. Cut-off read from the data, not from the text of the source: active = normalized growth mostly below about 0.91 (no sharp cut-off); inconclusive = no clear call, values can overlap the other calls; inactive = mostly above about 0.92. This is one part of the list.

Experiment: chemical genetic growth profiling, strain panel (AID 1159580);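 note: tested at 20 µM; growth read once vehicle control cultures reached saturation at 30 °C; 1 = growth at the plate median or of vehicle wells; lower values mean less growth of the strain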
Conditions: S. cerevisiae deletion strains, growth OD

Measured: normalized growth

CC1=C(C(=O)O)N2C(=O)[C@@H](NC(=O)[C@H](N)C3=CCC=CC3)C2SC1 (some centres not stated)
inactive: locus YAL013W, strain DEP1, active compounds read low 1 | locus YAL021C, strain ccr4, active compounds read low 1.01 | locus YAL026C, strain drs2, active compounds read low 1.03 | locus YAL030W, strain snc1, active compounds read low 1.03 | locus YBL061C, strain skt5, active compounds read low 1.03 | locus YBR009C, strain hhf1, active compounds read low 1.02 | locus YBR021W, strain FUR4, active compounds read low 1.02 | locus YBR023C, strain chs3, active compounds read low 1.02 | locus YBR171W, strain sec66, active compounds read low 1.04 | locus YBR229C, strain ROT2, active compounds read low 0.953 | locus YBR231C, strain swc5, active compounds read low 1.04 | locus YBR279W, strain paf1, active compounds read low 1.01 | locus YCL011C, strain gbp2, active compounds read low 1.03 | locus YCL016C, strain dcc1, active compounds read low 1.02 | locus YCL029C, strain bik1, active compounds read low 0.998 | locus YCL061C, strain MRC1, active compounds read low 1.02 | locus YCL069W, strain vba3, active compounds read low 1.02 | locus YCR088W, strain abp1, active compounds read low 1.02 | locus YDL005C, strain med2, active compounds read low 1.03 | locus YDL035C, strain GPR1, active compounds read low 0.965 | locus YDL040C, strain nat1, active compounds read low 1.02 | locus YDL074C, strain BRE1, active compounds read low 0.987 | locus YDL101C, strain DUN1, active compounds read low 0.98 | locus YDL185W, strain tfp1, active compounds read low 0.977 | locus YDL192W, strain arf1, active compounds read low 0.989 | locus YDR001C, strain nth1, active compounds read low 1.01 | locus YDR069C, strain doa4, active compounds read low 1.02 | locus YDR101C, strain arx1, active compounds read low 0.988 | locus YDR137W, strain rgp1, active compounds read low 1.03 | locus YDR159W, strain sac3, active compounds read low 1.04 | locus YDR162C, strain NBP2, active compounds read low 0.951 | locus YDR195W, strain ref2 0.992 | locus YDR297W, strain sur2, active compounds read low 1.02 | locus YDR318W, strain mcm21, active compounds read low 1 | locus YDR334W, strain swr1, active compounds read low 1.01 | locus YDR335W, strain msn5, active compounds read low 1.02 | locus YDR388W, active compounds read low 0.99 | locus YDR392W, strain spt3, active compounds read low 1.03 | locus YDR502C, strain sam2, active compounds read low 1.02 | locus YEL003W, strain gim4, active compounds read low 1.02 | locus YEL037C, strain rad23, active compounds read low 1.02 | locus YEL061C, strain CIN8 (second series), active compounds read low 1.02 | locus YEL061C, strain CIN8, active compounds read low 0.995 | locus YER015W, strain faa2, active compounds read low 1 | locus YER016W, strain bim1, active compounds read low 1.02 | locus YER110C, active compounds read low 0.981 | locus YER111C, strain swi4, active compounds read low 1.03 | locus YER155C, strain BEM2 (second series), active compounds read low 1.03 | locus YER155C, strain BEM2, active compounds read low 0.998 | locus YER167W, strain BCK2, active compounds read low 0.989 | locus YFR010W, strain ubp6, active compounds read low 1.03 | locus YGL078C, strain dbp3, active compounds read low 0.993 | locus YGL086W, strain mad1, active compounds read low 0.933 | locus YGL167C, strain pmr1, active compounds read low 1.04 | locus YGL173C, strain kem1, active compounds read low 1.03 | locus YGL227W, strain vid30, active compounds read low 1.02 | locus YGL240W, strain doc1, active compounds read low 1.03 | locus YGL248W, strain PDE1, active compounds read low 1.01 | locus YGL253W, strain hxk2, active compounds read low 1.03 | locus YGR135W, strain pre9, active compounds read low 1.03 | locus YGR252W, strain gcn5, active compounds read low 1.05 | locus YHR013C, strain ard1, active compounds read low 1.05 | locus YHR027C, strain rpn1, active compounds read low 1.02 | locus YHR030C, strain SLT2, active compounds read low 0.994 and 0.964 | locus YHR079C, strain IRE1 (second series), active compounds read low 1 | locus YHR079C, strain IRE1, active compounds read low 0.956 | locus YHR094C, strain hxt1, active compounds read low 0.983 | locus YHR129C, strain ARP1, active compounds read low 0.988 | locus YHR142W, strain chs7, active compounds read low 1.04 | locus YHR200W, strain rpn10, active compounds read low 0.986 | locus YIL066C, strain RNR3, active compounds read low 0.971 | locus YIL073C, strain SPO22, active compounds read low 1.01 | locus YIL125W, strain kgd1, active compounds read low 0.99 | locus YIR030C, strain dcg1, active compounds read low 0.993 | locus YJL092W, strain hpr5, active compounds read low 1.02 | locus YJL095W, strain BCK1 (second series), active compounds read low 1.02 | locus YJL095W, strain BCK1, active compounds read low 1.02 and 0.989 | locus YJL115W, strain asf1, active compounds read low 1.03 | locus YJL129C, strain trk1, active compounds read low 1.03 | locus YJL134W, strain LCB3, active compounds read low 0.985 | locus YJL154C, strain vps35, active compounds read low 1.01 | locus YJL164C, strain tpk1, active compounds read low 1.02 | locus YJL166W, strain qcr8, active compounds read low 1.02 | locus YJL168C, strain set2, active compounds read low 0.994 | locus YJL187C, strain SWE1 (second series), active compounds read low 0.996 | locus YJL187C, strain SWE1, active compounds read low 1.03 | locus YJR043C, strain POL32, active compounds read low 0.961
